Measurements: PubChem BioAssay (EPA / NIEHS)
Inconclusive results are not listed. Activity calls are given as the source filed them. How the source made its calls: active means hit-call score of the fitted dose curve at least 0.9, where 1 is the maximum; inconclusive means response in the unintended direction; inactive means score below 0.9.

Columns and labels:
[1] = TOX21_p53_BLA_p2_viability: Viability Assessment in the Tox21 HCT-116 p53 Agonism Beta-lactamase Assay, Phase 2 (AID 2283591);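 further: compound exposure lasted 16 h at 37 °C; actives lower the ATP signal meaning cytotoxicity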
Summary of the method: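 HCT116 p53-bla cells, 4000/well, dosed after 5 h plating (217-fold dilution of DMSO stocks) and incubated 16 h at 37C. Viability taken as cellular ATP by CellTiter-Glo luminescence after 30 min RT; signal loss marks cytotoxicity.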

[2] = biological target: Cellular tumor antigen p53 (Homo sapiens) (UniProt P04637); experiment: TOX21_p53_BLA_p2_ratio: Tox21 HCT-116 p53 Agonism Beta-lactamase Assay, Ratio, Phase 2 (AID 2283592)
Sequence of Cellular tumor antigen p53 (Homo sapiens) (P04637 whole entry, looked up): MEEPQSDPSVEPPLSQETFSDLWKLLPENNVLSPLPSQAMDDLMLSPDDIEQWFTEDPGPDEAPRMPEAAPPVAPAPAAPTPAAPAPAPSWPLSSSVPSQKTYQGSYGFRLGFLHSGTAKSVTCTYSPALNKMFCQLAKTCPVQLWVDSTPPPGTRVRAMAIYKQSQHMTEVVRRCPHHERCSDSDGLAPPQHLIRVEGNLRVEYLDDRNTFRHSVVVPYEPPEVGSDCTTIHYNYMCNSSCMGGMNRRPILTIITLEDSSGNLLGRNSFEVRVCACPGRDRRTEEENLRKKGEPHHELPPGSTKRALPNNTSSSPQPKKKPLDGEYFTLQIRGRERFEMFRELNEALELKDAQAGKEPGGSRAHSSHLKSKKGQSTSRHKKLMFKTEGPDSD
Summary of the method: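 DMSO-normalized, positive-direction endpoint derived from the 460 nm/530 nm FRET ratio in HCT116 p53 beta-lactamase reporter cells exposed 16 h at 37C and loaded with CCF4-AM for 2 h.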

[3] = TOX21_p53_BLA_p3_viability: Viability Assessment in the Tox21 HCT-116 p53 Agonism Beta-lactamase Assay, Phase 3 (AID 2283593);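 further: cells exposed to compound for 16 h before reading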
Summary of the method: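 HCT116 cells, 4000/well, dosed 5 h after plating by pin transfer (217-fold dilution from DMSO stock) and incubated 16 h at 37C, 5% CO2. Viability read as ATP luminescence with CellTiter-Glo after 30 min at room temperature.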

[4] = biological target: Cellular tumor antigen p53 (Homo sapiens) (UniProt P04637); experiment: TOX21_p53_BLA_p3_ratio: Tox21 HCT-116 p53 Agonism Beta-lactamase Assay, Ratio, Phase 3 (AID 2283596)
Summary of the method: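 Cells were seeded at 4000/well, rested 5 h at 37C, then dosed with DMSO compound solutions (217-fold dilution) for 16 h. CCF4-AM substrate was loaded for 2 h at room temperature, and the 460/530 nm emission ratio was fitted for gain of signal versus DMSO.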

[5] = TOX21_p53_BLA_p4_viability: Viability Assessment in the Tox21 HCT-116 p53 Agonism Beta-lactamase Assay, Phase 4 (AID 2283597);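 further: hits lower the luminescence signal meaning cytotoxicity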
Summary of the method: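 In this multiplexed secondary endpoint, HCT116 cells (4000 per well, compound at 5 h, 16 h treatment) received CellTiter-Glo after the beta-lactamase read. Luminescence after 30 min RT reflects ATP, and falling signal marks cytotoxicity.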

[6] = biological target: Cellular tumor antigen p53 (Homo sapiens) (UniProt P04637); experiment: TOX21_p53_BLA_p5_ratio: Tox21 HCT-116 p53 Agonism Beta-lactamase Assay, Ratio, Phase 5 (AID 2283599)
Summary of the method: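 HCT-116 p53-bla cells (4000/well) plated 5 h, dosed with compound (217-fold DMSO dilution) for 16 h at 37 C; CCF4-AM substrate 2 h at room temperature. Activity is the 460/530 nm emission ratio (405 nm excitation), fitted in gain-of-signal direction versus DMSO.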

[7] = TOX21_p53_BLA_p5_viability: Viability Assessment in the Tox21 HCT-116 p53 Agonism Beta-lactamase Assay, Phase 5 (AID 2283600)
Summary of the method: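 Here cell health was gauged by ATP levels in wells holding 4000 cells, each treated 16 h with DMSO-delivered compounds at 217-fold dilution; reduced luminescence marked toxicity.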

[8] = biological target: Cellular tumor antigen p53 (Homo sapiens) (UniProt P04637); experiment: TOX21_p53_BLA_p4_ratio: Tox21 HCT-116 p53 Agonism Beta-lactamase Assay, Ratio, Phase 4 (AID 2283601)
Summary of the method: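 HCT-116 p53 beta-lactamase reporter cells (4000/well) preincubated 5 h, then compound (217-fold dilution of DMSO stock) for 16 h at 37C. CCF4-AM substrate added 2 h at room temperature; 460/530 nm emission ratio fitted upward versus DMSO.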

Measured: AC50

CCOc1cc(-c2nccc3cc(OC)c(OC)cc23)cc(OCC)c1OCC
inactive: all assays above

CCCCCCCC/C=C\CCCCCCCC(=O)N(CCO)CCO
inactive: all assays above

O=C(O)c1cc(=O)[nH]c(=O)[nH]1
inactive: all assays above

O=C(Nc1ccc(Oc2ccc(Cl)cc2)c(Cl)c1)c1cc(I)cc(I)c1O
inactive: [7]
active: [1] 4.23 µM | [2] 4.05 µM | [3] 2.64 µM | [4] 3.93 µM | [5] 2.3 µM | [6] 10.2 µM | [8] 8.12 µM

Clc1ccc(C(Cn2ccnc2)OCc2c(Cl)cccc2Cl)c(Cl)c1 (stereo unspecified)
active: [2] 17.7 µM | [4] 17.9 µM | [8] 16.7 µM
inactive: all other assays above

CCCCCCCCCCCCCCC(=O)O
inactive: all assays above

CC[C@H]1CN2CCc3cc(OC)c(OC)cc3[C@@H]2C[C@@H]1C[C@H]1NCCc2cc(OC)c(OC)cc21
inactive: all assays above

O=C(O)c1cc(O)c(O)c(O)c1
inactive: all assays above

NC(=S)N=Nc1ccc(NN=C(N)N)cc1
inactive: all assays above

COc1c(C)c2c(c(O)c1C/C=C(\C)CCC(=O)OCCN1CCOCC1)C(=O)OC2
active: [2] 0.139 µM | [4] 0.164 µM | [5] 0.805 µM | [6] 0.183 µM | [8] 0.194 µM
inactive: [1] | [3] | [7]

CC[C@@H]([C@H](C)O)n1ncn(-c2ccc(N3CCN(c4ccc(OC[C@@H]5CO[C@@](Cn6cncn6)(c6ccc(F)cc6F)C5)cc4)CC3)cc2)c1=O
active: [5] 18.1 µM
inactive: all other assays above

Cc1cc(-c2ccc(N=Nc3cc(S(=O)(=O)O)c4ccccc4c3N)c(C)c2)ccc1N=Nc1cc(S(=O)(=O)O)c2ccccc2c1N
active: [2] 6.5 µM | [4] 12.6 µM
inactive: all other assays above

CCN1/C(=C/C=C/c2sc3ccccc3[n+]2CC)Sc2ccccc21
inactive: [1] | [7]
active: [2] 9.06 µM | [3] 4.58 µM | [4] 23.5 µM | [5] 20 µM | [6] 11.5 µM | [8] 12.9 µM

C=C(Nc1ccc(OCC)cc1)Nc1ccc(OCC)cc1
inactive: all assays above

Cc1ccc(-n2nc(C(C)(C)C)cc2NC(=O)Nc2ccc(OCCN3CCOCC3)c3ccccc23)cc1
inactive: all assays above

CSc1nc2cc(Oc3cccc(Cl)c3Cl)c(Cl)cc2[nH]1
active: [1] 14.5 µM | [2] 33.3 µM | [3] 22.6 µM | [4] 33.9 µM | [5] 33.2 µM | [8] 20.5 µM
inactive: [6] | [7]

C/C=C1\NC(=O)[C@H]2CSSCC/C=C/[C@H](CC(=O)N[C@H](C(C)C)C(=O)N2)OC(=O)C(C(C)C)NC1=O (stereo partly specified)
active: [1] 1.46 µM | [2] 0.00463 µM | [3] 1.87 µM | [4] 4.57 µM | [5] 0.735 µM | [6] 11.4 µM | [7] 2.56 µM | [8] 7.21 µM

Nc1[nH]c(=O)ncc1F
inactive: all assays above

Cc1ccc2nc(N)[nH]c(=O)c2c1Sc1ccncc1
active: [2] 2.17 µM | [3] 3.66 µM | [4] 3.22 µM
inactive: all other assays above

CC=C(C(=CC)c1ccc(O)cc1)c1ccc(O)cc1
active: [4] 4.02 µM | [8] 3.75 µM
inactive: all other assays above

COc1ccc(C(=O)CC(=O)c2ccc(C(C)(C)C)cc2)cc1
active: [2] 18.5 µM
inactive: all other assays above

Cc1c(C(=O)NN2CCCCC2)nn(-c2ccc(Cl)cc2Cl)c1-c1ccc(Cl)cc1
active: [1] 28.3 µM | [3] 23 µM | [5] 21.4 µM | [6] 37.8 µM | [7] 23 µM
inactive: [2] | [4] | [8]

CN1CCN(CCCN2c3ccccc3Sc3ccc(C(F)(F)F)cc32)CC1
active: [1] 36.4 µM | [5] 33.9 µM | [8] 43.1 µM
inactive: all other assays above

Nc1cc(S(=O)(=O)O)cc2cc(S(=O)(=O)O)cc(O)c12
inactive: all assays above

CC1=C(/C=C/C(C)=C/C=C/C(C)=C\C=O)C(C)(C)CCC1
inactive: [2] | [8]
active: [1] 72.1 µM | [3] 64.9 µM | [4] 75.3 µM | [5] 80.9 µM | [6] 66.7 µM | [7] 74.6 µM

CCCCCCCCCCCCCCCCCC(=O)OC[C@@H](O)[C@H]1OC[C@H](O)[C@H]1O
inactive: all assays above

OC1(c2ccc(Cl)c(C(F)(F)F)c2)CCN(CCCC(c2ccc(F)cc2)c2ccc(F)cc2)CC1
active: [1] 12.8 µM | [2] 19.6 µM | [3] 30.7 µM | [4] 40.1 µM | [5] 20 µM | [6] 43.2 µM | [7] 37.6 µM | [8] 34.1 µM

CC[C@H]1OC(=O)C[C@@H](O)[C@H](C)[C@@H](O[C@@H]2O[C@H](C)[C@@H](O[C@H]3C[C@@](C)(O)[C@@H](O)[C@H](C)O3)[C@H](N(C)C)[C@H]2O)[C@@H](CC=O)C[C@@H](C)C(=O)/C=C/C(C)=C/[C@@H]1CO[C@@H]1O[C@H](C)[C@@H](O)[C@@H](OC)[C@H]1OC
inactive: all assays above

CCCCC(CC)CN=C(N)NC(N)=NCCCCCCN=C(N)NC(N)=NCC(CC)CCCC (stereo unspecified)
active: [1] 32 µM | [2] 24.1 µM | [3] 36.8 µM | [4] 33.9 µM | [5] 29.4 µM | [6] 37.3 µM | [7] 31.6 µM | [8] 27.9 µM

NC(=O)Nc1ccc(Cl)c(Cl)c1
inactive: all assays above

Nc1cnn([C@@H]2O[C@H](CO)[C@@H](O)[C@H]2O)c(=O)n1
active: [2] 3.04 µM | [4] 2.28 µM | [6] 6.26 µM | [8] 1.34 µM
inactive: [1] | [3] | [5] | [7]

CCCCCCCC[P+](CCCCCCCC)(CCCCCCCC)CCCCCCCC
active: [1] 15.8 µM | [2] 29.2 µM | [3] 13.3 µM | [4] 13.4 µM | [5] 21.6 µM | [6] 13.2 µM | [7] 13.6 µM | [8] 31.7 µM

CCCCCCCCNC(C)C(O)c1ccc(SC(C)C)cc1 (stereo unspecified)
active: [1] 22.4 µM | [2] 35.8 µM | [3] 15.2 µM | [4] 18.7 µM | [5] 18.3 µM | [6] 23.9 µM | [7] 19 µM | [8] 33.9 µM

C#C[C@]1(O)CC[C@H]2[C@@H]3[C@H](C)CC4=C(CCC(=O)C4)[C@H]3CC[C@@]21C
inactive: all assays above

C[C@]12O[C@H](C[C@]1(O)CO)n1c3ccccc3c3c4c(c5c6ccccc6n2c5c31)CNC4=O
active: [1] 1.06 µM | [2] 0.0434 µM | [3] 1.13 µM | [4] 0.0715 µM | [5] 2.24 µM | [6] 0.0787 µM | [8] 0.0528 µM
inactive: [7]

CC(C)OC(=O)CCCCC(=O)OC(C)C
active: [2] 60.5 µM | [6] 71.9 µM | [8] 69 µM
inactive: all other assays above

CCCCCCCCCCCCCCCCC(C(=O)O)C(O)(CC(=O)O)C(=O)O (stereo unspecified)
active: [3] 42.3 µM | [4] 41.2 µM | [6] 38.7 µM | [7] 34.3 µM
inactive: [1] | [2] | [5] | [8]

O=C(/C=C/c1ccc([N+](=O)[O-])cc1)c1ccccc1
inactive: all assays above

Oc1ccc(Sc2ccc(O)cc2)cc1
active: [2] 69.4 µM | [4] 69.8 µM | [6] 70.4 µM
inactive: all other assays above

Clc1ccc(COC(Cn2ccnc2)c2ccc(Cl)cc2Cl)c(Cl)c1 (stereo unspecified)
active: [2] 17.3 µM
inactive: all other assays above

N=C1N=C(N)c2cc3ccccc3cc21
active: [1] 23.6 µM | [2] 11.6 µM | [3] 38.5 µM | [4] 18.5 µM | [5] 21 µM | [6] 15 µM | [7] 27.4 µM | [8] 19.8 µM

O=C1C(=O)c2ccccc2C(O)=C1C1CCC(c2ccc(Cl)cc2)CC1 (stereo unspecified)
active: [2] 10.3 µM | [4] 1.61 µM | [6] 10.3 µM
inactive: all other assays above
